We go through five compounds from PubChem BioAssay.

Assay [1] can be described thus: rapamycin-like changes in RPL19A-GFP expression – cell-based, S. cerevisiae, multiplex flow cytometry, primary screen (AID 1862; in the data active = percent of DMSO control GFP below about 86%;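 also: lower values mimic rapamycin by blocking the RPL19A rise seen in DMSO cells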). As to conditions: S. cerevisiae RPL19A-GFP strain, flow cytometry fluorescence, 3 h; at 10 µM; stronger effect = lower value. On the technique in general: In flow cytometry, cells or beads pass a laser one at a time.
Assay [2] can be described thus: TOR pathway GLN3 branch reporter MEP2-GFP changes – S. cerevisiae, multiplex flow cytometry, primary screen (AID 1867;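 active = GFP response, as percent of the DMSO control, above the screen-wide mean plus 3 SD, about 139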;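 also: median GFP channel fluorescence of barcode-gated MEP2-GFP cells measured by flow cytometry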). To be noted: S. cerevisiae MEP2-GFP strain, 3 h, at 10 µM, stronger effect = higher value, 100% means same as DMSO wells.
A short description of assay [3]: TOR pathway RTG branch CIT2 reporter changes – S. cerevisiae, GFP fusion, multiplex flow cytometry, primary screen (AID 1870;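 active = percent response above a set limit, the screen-wide mean plus 3 SD, cut at about 130% in these data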;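 also: barcoded CIT2-GFP strain pooled with four other GFP strains with rapamycin as positive control; median GFP fluorescence per well over plate mean of DMSO wells so 100% = DMSO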). As to conditions: S. cerevisiae CIT2-GFP expression, 3 h, at 10 µM, stronger effect = higher value.
Assay [4] in a line: TOR pathway LAP4-GFP level changes – S. cerevisiae, multiplex flow cytometry, primary screen (AID 1873;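 active = GFP signal, as percent of the solvent control, above the screen mean plus 3 SD, about 149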). As to conditions: S. cerevisiae LAP4-GFP expression, 3 h, at 10 µM, stronger effect = higher value.
Assay [5] in a line: yeast AGP1-GFP level changes, GLN3 branch – cell-based, multiplex flow cytometry, S. cerevisiae, primary screen (AID 1887;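 active = GFP signal above the screen-wide mean plus 3 SD, that is over about 124.5% of the solvent control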;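 also: AGP1-GFP fusion strain of S. cerevisiae within a five-strain barcoded multiplex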). As to conditions: 3 h, at 10 µM, stronger effect = higher value.
Assay [6] is described as follows: reduced mouse 2C T cell binding to pMHC/ICAM-1 vesicles – MLPCN validation set, flow cytometry, LFA-1/ICAM-1 modulator project, pilot screen (AID 2523;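 active = response below a set limit, under 55% cells CD8-positive and vesicle-bound, and CD8 cells' 90th-percentile brightness under 279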;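 as to vesicle binding response: mean PE anti-B7-1 fluorescence of CD8+ cells relative to row control; 100% = QL9-loaded vesicles with DMSO vehicle in the same plate row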). To be noted: 2C mouse CD8+ T cells, at 7 µM, stronger effect = lower value; double positive events: measured here: CD8+/vesicle+ event percentage.
The target of assay [7] is Integrin beta-1 (Homo sapiens) + Integrin alpha-4 (Homo sapiens) (UniProt P13612+P05556). As to the kind of experiment: alpha4beta1 integrin LIBS antibody binding reduction – U937 cells, HUTS-21 mAb, flow cytometry, validation set, VLA-4 allosteric modulator project, pilot screen (AID 2674).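 Also: antibody binding induced by the VLA-4 ligand LDV present at three times its Kd; 0% = LDV ligand with antibody and no compound and 100% = antibody without LDV.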 As to conditions: HUTS-21 LIBS mAb binding, at 6.7 µM, stronger effect = higher value, binding induced by LDV ligand.

Assay [8] can be described thus: calorie-restriction mimetic ROS inhibitors, yeast – validation compound set, pilot screen (AID 2706;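 active = superoxide response below 65% of plate, a cut near 3 SD across the whole screen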;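 also: yeast exposed to compound for one week at 30 degrees C before staining; 100% = mean of all compound wells on the same plate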). To be noted: S. cerevisiae aging, superoxide DHE fluorescence; at 10 µM, stronger effect = lower value.
Assay [9] has as its target Beta-adrenergic receptor kinase 1 (Homo sapiens) (UniProt P25098). As to the kind of experiment: GRK2 binders displacing RNA aptamer, biochemical, validation, human GRK2, bead flow cytometry (AID 488806;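 active = aptamer binding inhibition above 30%, about 3 SD of noise from non-fluorescent compounds; inactive = inhibition at or below 30%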). To be noted: bead-bound GRK2, FAM-aptamer displacement, at 10 µM, stronger effect = higher value.
Assay [10] concerns the target AP-2 complex subunit beta (Homo sapiens) (UniProt P63010). As to the kind of experiment: beta-arrestin/AP2 interaction blockers – biochemical, validation set, GST-AP2 beads, flow cytometry, pilot screen (AID 504541;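 active = inhibition above 54%, about 3 SD of non-fluorescent compounds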;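 also: AP2 carries R879A mutation and is captured from E. coli lysate; bead-bound FITC arrestin peptide fluorescence measuring arrestin peptide binding to AP2; 0% = DMSO wells and 100% = excess unlabeled arrestin peptide control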). As to conditions: FITC arrestin peptide, at 10 µM, stronger effect = higher value, AP2 beta2 appendage fragment, R879A mutant.
The nature of assay [11]: cytosolic pH regulators acting via V-ATPase – S. cerevisiae, pHLuorin, HTS validation (AID 504600; in the data active = response above about 15%;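 also: plate controls were DMSO for no effect and reference compound for full effect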). As to conditions: V-ATPase proton transport, at 10 µM, stronger effect = higher value.
Assay [12] concerns anti-desmoglein-3 scFv antibody binding to human DSG3. As to the kind of experiment: blockers of pathogenic pemphigus antibody–desmoglein-3 binding – biochemical, validation compound set, bead-based, flow cytometry, pilot screen (AID 588368;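 active = binding below the plate cutoff, the plate median minus 3 SD, with a reading above zero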;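 also: signal is the median channel fluorescence of bead-bound GFP antibody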). To be noted: Protein G beads, DSG3-Fc, scFv-GFP binding, at 10 µM, stronger effect = lower value.
Assay [13] can be described thus: Nile Red efflux blockade in pump-expressing yeast – validation compound set, multiplex, phenotypic, pilot screen (AID 588506;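 active = efflux inhibition above 0.42, the validation set average plus 4 SD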;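 also: Nile Red retained in cells so higher fluorescence means more efflux inhibition; 0 = negative control wells and 1 = enniatin B 25 µM full block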). To be noted: S. cerevisiae pump-expressing triplex, Nile Red efflux flow cytometry; at 10 µM; stronger effect = higher value; the pumps come from Candida albicans.
The target in assay [14] is ATP-binding cassette sub-family B member 6 (Homo sapiens) (UniProt Q9NP58). As to the kind of experiment: blockers of ABCB6-driven porphyrin uptake – K562-ABCB6 cells, flow cytometry, validation set, pilot screen (AID 588550;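 active = inhibition above the screen-wide mean plus 3 SD, about 51%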;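 also: 0% = DMSO wells and 100% = benzethonium chloride 70 µM positive control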). To be noted: K562-ABCB6 porphyrin accumulation, 1 h, at 10 µM, stronger effect = higher value.
Assay [15] is described as follows: AML differentiation inducers, ER-HoxA9 marrow cells – cell-based, GFP/MAC1 double positive, flow cytometry, validation set, primary screen (AID 588685;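 active = differentiation response of at least 50%, scaled between solvent and reference control, from cells with both markers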;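 also: compound exposure lasts four days before antibody staining and flow analysis; 0% = DMSO wells and 100% = 5 µM fulvestrant positive control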). As to conditions: stronger effect = higher value, normalized: vehicle 0, fulvestrant 100.

Results filed as inconclusive are left out. Active and inactive are the calls of the source.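 The calls were made as follows, unless noted: active = inhibition above 50%, about 3 SD of the validation set; inactive = the rest.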

Chain of Integrin beta-1 (Homo sapiens) + Integrin alpha-4 (Homo sapiens) (P05556 whole entry, looked up): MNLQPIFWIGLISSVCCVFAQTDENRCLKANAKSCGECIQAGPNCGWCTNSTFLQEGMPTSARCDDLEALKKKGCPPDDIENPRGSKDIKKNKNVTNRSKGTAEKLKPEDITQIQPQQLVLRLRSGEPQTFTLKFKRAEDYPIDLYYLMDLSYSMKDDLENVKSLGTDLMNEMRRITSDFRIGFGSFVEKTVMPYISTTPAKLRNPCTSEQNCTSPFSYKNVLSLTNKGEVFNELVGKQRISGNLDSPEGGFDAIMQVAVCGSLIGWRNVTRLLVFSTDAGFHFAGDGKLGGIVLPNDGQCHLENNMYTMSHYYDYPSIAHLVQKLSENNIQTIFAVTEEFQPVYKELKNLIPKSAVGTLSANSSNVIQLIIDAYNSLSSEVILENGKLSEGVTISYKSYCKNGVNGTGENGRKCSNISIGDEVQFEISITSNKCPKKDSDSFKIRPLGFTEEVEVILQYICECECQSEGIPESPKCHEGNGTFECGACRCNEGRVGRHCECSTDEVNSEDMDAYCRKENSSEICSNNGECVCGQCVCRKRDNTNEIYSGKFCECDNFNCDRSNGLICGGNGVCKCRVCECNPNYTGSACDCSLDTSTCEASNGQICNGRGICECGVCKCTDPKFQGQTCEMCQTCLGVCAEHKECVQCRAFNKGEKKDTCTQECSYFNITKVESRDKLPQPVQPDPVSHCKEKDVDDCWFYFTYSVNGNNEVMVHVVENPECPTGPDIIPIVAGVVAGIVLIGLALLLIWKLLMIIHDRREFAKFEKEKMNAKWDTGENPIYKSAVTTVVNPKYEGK
Chain of Integrin beta-1 (Homo sapiens) + Integrin alpha-4 (Homo sapiens) (P13612 whole entry, looked up): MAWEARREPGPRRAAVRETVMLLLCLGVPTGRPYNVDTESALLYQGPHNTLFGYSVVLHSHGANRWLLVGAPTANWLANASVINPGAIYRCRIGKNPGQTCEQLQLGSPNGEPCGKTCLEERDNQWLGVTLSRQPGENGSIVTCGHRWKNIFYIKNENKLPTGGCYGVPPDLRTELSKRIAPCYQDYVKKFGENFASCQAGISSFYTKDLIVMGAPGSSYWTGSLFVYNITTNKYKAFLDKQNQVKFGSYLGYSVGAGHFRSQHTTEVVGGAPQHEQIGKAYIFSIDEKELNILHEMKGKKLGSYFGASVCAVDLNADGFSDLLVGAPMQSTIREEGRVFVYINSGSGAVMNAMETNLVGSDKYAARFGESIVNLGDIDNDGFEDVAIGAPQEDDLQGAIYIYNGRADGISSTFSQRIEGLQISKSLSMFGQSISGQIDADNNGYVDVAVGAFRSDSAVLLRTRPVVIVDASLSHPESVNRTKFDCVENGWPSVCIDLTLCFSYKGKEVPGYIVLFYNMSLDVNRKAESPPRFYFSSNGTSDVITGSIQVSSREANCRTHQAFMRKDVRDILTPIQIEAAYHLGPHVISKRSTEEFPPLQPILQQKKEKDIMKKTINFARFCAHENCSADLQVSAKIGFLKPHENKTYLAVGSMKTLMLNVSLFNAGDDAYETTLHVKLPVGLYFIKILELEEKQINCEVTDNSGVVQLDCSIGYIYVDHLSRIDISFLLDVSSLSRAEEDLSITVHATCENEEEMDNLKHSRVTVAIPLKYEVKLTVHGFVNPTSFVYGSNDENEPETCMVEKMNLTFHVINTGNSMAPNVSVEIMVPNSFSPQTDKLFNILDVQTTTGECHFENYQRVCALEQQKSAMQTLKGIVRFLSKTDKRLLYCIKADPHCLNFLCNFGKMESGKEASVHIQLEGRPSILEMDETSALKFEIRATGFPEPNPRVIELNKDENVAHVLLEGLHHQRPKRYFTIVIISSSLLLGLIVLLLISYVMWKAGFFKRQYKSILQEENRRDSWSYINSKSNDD
Chain of AP-2 complex subunit beta (Homo sapiens) (P63010 whole entry, looked up, the tested form may be a part, one chain of several): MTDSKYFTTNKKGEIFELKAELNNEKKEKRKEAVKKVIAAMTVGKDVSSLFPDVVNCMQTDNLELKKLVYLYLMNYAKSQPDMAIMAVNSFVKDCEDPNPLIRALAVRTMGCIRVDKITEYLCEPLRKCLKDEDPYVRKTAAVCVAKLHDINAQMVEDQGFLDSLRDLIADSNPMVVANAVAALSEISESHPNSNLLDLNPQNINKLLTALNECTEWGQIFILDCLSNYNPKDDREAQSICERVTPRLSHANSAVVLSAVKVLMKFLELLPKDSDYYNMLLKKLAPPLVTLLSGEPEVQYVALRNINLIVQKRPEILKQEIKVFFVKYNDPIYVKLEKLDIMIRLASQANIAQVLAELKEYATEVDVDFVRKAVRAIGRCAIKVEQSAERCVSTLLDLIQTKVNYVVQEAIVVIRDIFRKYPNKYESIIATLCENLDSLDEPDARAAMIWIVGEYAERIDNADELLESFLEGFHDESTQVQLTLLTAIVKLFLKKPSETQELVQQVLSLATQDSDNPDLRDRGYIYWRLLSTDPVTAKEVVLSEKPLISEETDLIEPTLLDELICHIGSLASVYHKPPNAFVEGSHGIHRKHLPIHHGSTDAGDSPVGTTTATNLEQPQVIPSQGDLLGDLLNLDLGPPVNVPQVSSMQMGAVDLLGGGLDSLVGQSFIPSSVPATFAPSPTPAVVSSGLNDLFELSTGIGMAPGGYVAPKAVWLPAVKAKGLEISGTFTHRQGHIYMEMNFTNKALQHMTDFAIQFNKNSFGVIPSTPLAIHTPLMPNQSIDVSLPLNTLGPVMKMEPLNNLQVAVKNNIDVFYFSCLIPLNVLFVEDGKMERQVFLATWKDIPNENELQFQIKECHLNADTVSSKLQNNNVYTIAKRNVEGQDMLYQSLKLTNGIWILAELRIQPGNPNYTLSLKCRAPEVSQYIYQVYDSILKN
Chain of ATP-binding cassette sub-family B member 6 (Homo sapiens) (Q9NP58 whole entry, looked up): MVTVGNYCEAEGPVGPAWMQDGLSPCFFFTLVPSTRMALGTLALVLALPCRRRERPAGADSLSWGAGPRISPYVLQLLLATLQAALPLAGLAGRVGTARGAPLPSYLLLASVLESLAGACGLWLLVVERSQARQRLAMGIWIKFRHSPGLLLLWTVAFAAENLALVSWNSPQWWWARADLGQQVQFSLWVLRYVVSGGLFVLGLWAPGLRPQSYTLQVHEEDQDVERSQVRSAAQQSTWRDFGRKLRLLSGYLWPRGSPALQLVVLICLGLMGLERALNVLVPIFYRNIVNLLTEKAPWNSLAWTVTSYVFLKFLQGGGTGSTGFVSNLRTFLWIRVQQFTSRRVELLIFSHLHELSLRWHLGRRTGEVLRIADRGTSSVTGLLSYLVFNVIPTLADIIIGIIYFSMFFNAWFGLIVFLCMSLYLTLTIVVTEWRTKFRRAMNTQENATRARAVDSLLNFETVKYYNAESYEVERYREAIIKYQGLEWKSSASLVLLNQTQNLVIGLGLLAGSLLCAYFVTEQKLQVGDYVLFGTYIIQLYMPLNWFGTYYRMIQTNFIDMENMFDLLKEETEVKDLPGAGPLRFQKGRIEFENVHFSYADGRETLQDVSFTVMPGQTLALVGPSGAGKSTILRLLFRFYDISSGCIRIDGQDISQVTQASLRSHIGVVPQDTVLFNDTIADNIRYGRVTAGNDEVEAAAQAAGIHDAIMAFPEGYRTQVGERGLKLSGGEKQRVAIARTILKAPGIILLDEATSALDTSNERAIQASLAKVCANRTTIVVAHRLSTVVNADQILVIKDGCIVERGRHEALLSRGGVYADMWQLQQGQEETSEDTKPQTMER
Chain of Beta-adrenergic receptor kinase 1 (Homo sapiens) (P25098 whole entry, looked up): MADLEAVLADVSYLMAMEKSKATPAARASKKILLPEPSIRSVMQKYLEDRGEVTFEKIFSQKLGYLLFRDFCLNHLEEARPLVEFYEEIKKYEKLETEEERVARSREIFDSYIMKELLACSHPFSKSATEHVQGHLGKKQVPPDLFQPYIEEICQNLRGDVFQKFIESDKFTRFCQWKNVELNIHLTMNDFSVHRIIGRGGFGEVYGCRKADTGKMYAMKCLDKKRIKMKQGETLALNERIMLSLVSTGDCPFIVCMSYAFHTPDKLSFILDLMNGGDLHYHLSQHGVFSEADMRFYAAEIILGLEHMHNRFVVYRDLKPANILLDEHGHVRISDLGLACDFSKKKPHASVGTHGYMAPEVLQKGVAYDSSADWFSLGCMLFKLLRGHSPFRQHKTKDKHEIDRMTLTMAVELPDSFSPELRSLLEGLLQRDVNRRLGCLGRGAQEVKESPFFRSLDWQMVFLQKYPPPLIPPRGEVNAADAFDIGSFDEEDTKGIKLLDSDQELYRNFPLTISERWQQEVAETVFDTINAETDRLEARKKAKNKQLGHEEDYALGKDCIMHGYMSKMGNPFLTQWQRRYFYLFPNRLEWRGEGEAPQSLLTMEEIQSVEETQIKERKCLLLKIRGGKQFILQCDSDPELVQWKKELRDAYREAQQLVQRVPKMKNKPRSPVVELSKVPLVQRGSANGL

With `COCCOC(=O)c1c(C)oc2ccc(OCc3cc(C(=O)OC)oc3C)cc12`, the percent of DMSO control GFP in assay [1] is 97.6% (inactive). The figures for the GFP response vs DMSO in [2] and in assay [4] were 102% (inactive) and 101% (inactive), respectively. Moreover, the percent response of DMSO control in assay [3] was 93.9% (inactive). For the same compound, the GFP response, % of DMSO in assay [5] is 98.1% (inactive). In [6], the double positive events came out at 52.6%. The vesicle binding response in assay [6] was 202% (inactive). Moreover, the inhibition in assay [7] was 10.9% (inactive); in assay [10], -4.42% (inactive); in [14], 4% (inactive). Further, the superoxide response (% of plate) in assay [8] was 93.4% (inactive). Further, the aptamer binding inhibition in assay [9] was 0% (inactive). Further, the response in [11] is 26.8% (active). Moreover, the binding (% of control) in [12] is 98.7% (inactive). For the same compound, the efflux inhibition (fraction of control) in assay [13] was 0.06 (inactive). Further, in assay [15], the differentiation response is -11.5% (inactive).

Consider `CC(C)Oc1ccc(C(CC(=O)O)c2ccc(F)cc2)cc1` (stereo not given), for which, in assay [1], the percent of DMSO control GFP is 102% (inactive). The figures for the GFP response vs DMSO in [2] and in [4] were 108% (inactive) and 113% (inactive), respectively. In addition, in assay [3], the percent response of DMSO control is 92% (inactive). The GFP response, % of DMSO in [5] was 90.4% (inactive). Besides, the double positive events in assay [6] was 62.7%. Moreover, the vesicle binding response in [6] was 164% (inactive). Further, the inhibition is 9.09% (inactive) in assay [7], -6.35% (inactive) in [10] and 5% (inactive) in assay [14]. The superoxide response (% of plate) in assay [8] is 105% (inactive). For the same compound, the aptamer binding inhibition in [9] was 5% (inactive). In [11], the response was 3.61% (inactive). The binding (% of control) in [12] was 96.7% (inactive). In addition, in [13], the efflux inhibition (fraction of control) is 0.18 (inactive). The differentiation response in [15] was -18% (inactive).

For `COc1cc(C2CC(=O)NC3=C2C(=O)CC(C)(C)C3)ccc1O` (stereo not given), the percent of DMSO control GFP in assay [1] was 99.6% (inactive). In addition, the GFP response vs DMSO is 99.9% (inactive) in assay [2] and 100% (inactive) in assay [4]. The percent response of DMSO control in assay [3] is 105% (inactive). The GFP response, % of DMSO in assay [5] is 103% (inactive). The double positive events in [6] was found to be 61.3%. The vesicle binding response in assay [6] was 141% (inactive). In addition, the inhibition in assay [7] is 11.9% (inactive); in assay [10], 22.3% (inactive); in assay [14] it was 4% (inactive). The superoxide response (% of plate) in assay [8] was 98.7% (inactive). Further, in assay [9], the aptamer binding inhibition was 4% (inactive). In addition, the response in assay [11] was -2.29% (inactive). The binding (% of control) in assay [12] is 96.5% (inactive). Further, in [13], the efflux inhibition (fraction of control) is -0.09 (inactive). For the same compound, in assay [15], the differentiation response was 0% (inactive).

Turning to `O=C(CCCN1CC=C(n2c(=O)[nH]c3ccccc32)CC1)c1ccc(F)cc1`, in assay [1], the percent of DMSO control GFP was 98.1% (inactive). Besides, the GFP response vs DMSO in [2] was 95.9% (inactive); in [4], 93.3% (inactive). Also, in [3], the percent response of DMSO control was 106% (inactive). The GFP response, % of DMSO in assay [5] is 97.2% (inactive). Besides, the double positive events in assay [6] was 63%. Moreover, the vesicle binding response in [6] is 237% (inactive). The inhibition in assay [7] was 5.36% (inactive); in [10], -14.3% (inactive); in [14], 6% (inactive). In addition, the superoxide response (% of plate) in [8] was 97.2% (inactive). In assay [9], the aptamer binding inhibition is -3% (inactive). Also, the response in [11] is -6.07% (inactive). The binding (% of control) in [12] was 104% (inactive). Also, the efflux inhibition (fraction of control) in [13] is -0.05 (inactive). Further, in [15], the differentiation response was -19.6% (inactive).

In the case of `COc1ccc(-c2noc(CCc3ccccc3)n2)cc1`, the percent of DMSO control GFP in assay [1] is 103% (inactive). In addition, the GFP response vs DMSO in assay [2] was 109% (inactive); in [4], 101% (inactive). Besides, in assay [3], the percent response of DMSO control was 90% (inactive). Besides, the GFP response, % of DMSO in assay [5] was 91.8% (inactive). In addition, the double positive events in assay [6] was 56.4%. Besides, in [6], the vesicle binding response is 174% (inactive). In addition, the inhibition is 4.42% (inactive) in assay [7], 4.14% (inactive) in assay [10] and 0% (inactive) in assay [14]. Besides, the superoxide response (% of plate) in assay [8] was 99.8% (inactive). Besides, in assay [9], the aptamer binding inhibition was 0% (inactive). For the same compound, in assay [11], the response is -3.58% (inactive). For the same compound, in [12], the binding (% of control) is 111% (inactive). In [13], the efflux inhibition (fraction of control) was 0.48 (active). Besides, the differentiation response in assay [15] was -0.2% (inactive).

The inhibition is the relative decrease from the control value, in per cent.
